OTUD3 inh = inhibitors of human OTUD3 deubiquitinase | OTU domain-containing protein 3 (Homo sapiens), Q5T2D3 | purified OTUD3, Ub-rhodamine fluorescence, 2 h | inhibition, % at 25 µM | actives 0.7% (n = 47,000)
USP17 inh = inhibitors of human USP17 deubiquitinase | Ubiquitin carboxyl-terminal hydrolase 17-like protein 5 (Homo sapiens), A8MUK1 | inhibition, % at 50 µM | purified USP17, Ub-rhodamine cleavage fluorescence, 3 h | AID 1645855, 2021 | actives 6.5% (n = 47,000)
Target sequence (A8MUK1 whole entry, looked up): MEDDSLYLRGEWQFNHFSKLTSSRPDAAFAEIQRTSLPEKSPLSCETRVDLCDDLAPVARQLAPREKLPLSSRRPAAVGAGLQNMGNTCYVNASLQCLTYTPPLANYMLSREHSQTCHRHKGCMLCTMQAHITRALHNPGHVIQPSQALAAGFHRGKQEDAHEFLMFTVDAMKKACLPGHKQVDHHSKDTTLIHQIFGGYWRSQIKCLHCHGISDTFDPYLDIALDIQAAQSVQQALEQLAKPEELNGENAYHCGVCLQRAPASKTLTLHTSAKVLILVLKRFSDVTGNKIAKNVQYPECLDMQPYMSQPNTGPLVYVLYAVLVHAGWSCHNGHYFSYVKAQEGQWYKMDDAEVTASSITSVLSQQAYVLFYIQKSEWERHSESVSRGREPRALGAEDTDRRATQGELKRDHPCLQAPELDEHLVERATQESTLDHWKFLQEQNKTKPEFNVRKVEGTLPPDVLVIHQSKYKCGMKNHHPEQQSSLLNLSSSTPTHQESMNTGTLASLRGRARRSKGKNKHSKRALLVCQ
USP28 block = inhibitors of human USP28 deubiquitinase; AID 1645857, 2021; actives 3% (n = 47,000); Ubiquitin carboxyl-terminal hydrolase 28 (Homo sapiens), Q96RU2; inhibition, % at 25 µM; purified USP28, Ub-rhodamine cleavage fluorescence, 30 min
USP30 block = inhibitors of human USP30 deubiquitinase. Ubiquitin carboxyl-terminal hydrolase 30 (Homo sapiens), Q70CQ3. purified USP30, Ub-rhodamine cleavage fluorescence. inhibition, % at 25 µM. actives 5.3% (n = 47,000). AID 1645860, 2021
The depositor's hits bear a star; x = not tested or not shown. Compounds with a hit are over-represented: about 11% of the library has one in this group of screens. Rule as the data show it: active = inhibition above about 30%; inactive = the rest.

SMILES | OTUD3 inh | USP17 inh | USP28 block | USP30 block
Cn1c(CSc2ncn[nH]2)nc2ccccc21 | -8 | -6 | -3 | 5
Cc1ccc2c(c1)n(S(=O)(=O)c1ccc(F)cc1)c(=O)n2S(=O)(=O)c1ccc(F)cc1 | 15 | 33* | 19 | 35*
O=C(NCc1ccco1)C1CCN(S(=O)(=O)c2cccc3cnccc23)CC1 | -3 | 34* | 1 | -130
CN(C)C=Nc1c(C#N)cnn1-c1ccc([N+](=O)[O-])cc1 | -1 | 17 | 19 | 74*
Cc1ccccc1NC(=O)Cn1ccc2ccn(Cc3ccccc3)c2c1=O | -17 | -4 | -24 | -62
COc1ccc(C(CNC(=O)c2cc(-c3ccc(C)c(C)c3)on2)N2CCOCC2)cc1 (configuration not stated) | 15 | 21 | 11 | 35*
COc1ccc2nc(N(CCCn3ccnc3)C(=O)c3ccc(Cl)s3)sc2c1 | 2 | 42* | 25 | 50*
COc1ccc(OC)c(S(=O)(=O)Nc2cccc(-c3nc4cccnc4s3)c2)c1 | -7 | -11 | 9 | -44
O=C(CSc1nc2ccccc2[nH]1)c1ccccc1F | -6 | -37 | 3 | 3
Cc1ccc(-n2nnc(-c3noc(-c4ccccn4)n3)c2C)cc1 | -11 | -5 | -6 | -9
COc1ccc(OCC(=O)Nc2ccc3c(c2)CCC(=O)N3Cc2ccccc2)cc1 | 11 | 13 | 14 | 32*
CC(=O)Nc1ccc(C(=O)NC(C)c2ccc(F)cc2)c(N2CCOCC2)c1 (configuration not stated) | -2 | -8 | -5 | -6
Cc1scc2nc(C(=O)N3CCCC3)nc(N3CCOCC3)c12 | -6 | -28 | -17 | -73
O=C(COc1ccc(Cl)cc1)Nc1ccc(S(=O)(=O)Nc2ccccc2)cc1 | 7 | 41* | 21 | 38*
COc1ccc(C(C)C)cc1S(=O)(=O)Nc1cccc(C)n1 | 7 | 6 | 8 | 29
O=c1ccc(-c2noc(Cc3c(F)cccc3Cl)n2)c[nH]1 | 14 | 16 | 93* | 27
Cc1[nH]nc(NC(=O)C2COc3ccccc3O2)c1-c1ccccc1 (configuration not stated) | 37* | 39* | 53* | 25
O=[N+]([O-])c1cc(S(=O)(=O)Nc2ccccc2)ccc1NCc1ccc(F)cc1 | 23 | 5 | -35 | 35*
CCN1CCc2c(OCC(=O)Nc3cc(C(F)(F)F)ccc3Cl)cccc2C1=O | 29 | 74* | 33* | 98*
O=C1N(Cc2cccc(Cl)c2)CCN1c1ccc(F)cc1F | 4 | 0 | 48* | 9
Cc1cc(C)n(-c2ccc(C(=O)NCc3ccc(F)cc3)cn2)n1 | 9 | 49* | 34* | 69*
Cc1cccc(N2C(=O)/C(=C\c3ccc4c(c3)OCCO4)c3ccccc3C2=O)c1 | -8 | 55* | 13 | 6
O=c1c2c(nc3nc(C(c4ccccc4)c4ccccc4)[nH]n13)CCC2 | 9 | 14 | 8 | 17
CC(CCc1ccccc1)NC(=O)Cn1cccc1C(=O)c1ccccc1 (configuration not stated) | 4 | 14 | 38* | 15
Cc1noc(C2CN(C(=O)/C=C/c3ccc4c(c3)OCO4)C2)n1 | 9 | 5 | 11 | 33*
SMILES | OTUD3 inh | USP17 inh | USP28 block | USP30 block
COc1nn(C)cc1C(=O)N1CCC(C(=O)Nc2ccc(Br)cc2F)CC1 | -1 | 0 | 45* | -3
COc1cccc(NC(=O)Cc2sc(Nc3cc(C)cc(C)c3)nc2O)c1 | 5 | 62* | 4 | 0
Cc1ccc(C(=O)N2CCC3(CC2)CC2(CO3)Nc3ccccc3-n3cccc32)cn1 (configuration not stated) | -39 | 29 | -42 | -184
COc1ccc(-c2noc(CN3CCCC3c3cnn(C)c3)n2)cc1 (configuration not stated) | -12 | -11 | -12 | -96
CC(C)OCCCn1cnc2c([nH]c3ccc(Br)cc32)c1=O | -8 | -8 | -1 | 18
Cc1nc(NCc2ccccn2)c2cc(-c3ccccc3)sc2n1 | -3 | 74* | -11 | 2
O=C(c1ccc(S(=O)(=O)N2CCOCC2)cc1)N1CCN(C2=NS(=O)(=O)c3ccccc32)CC1 | 0 | 1 | 4 | 11
O=C(Nc1cccnc1)c1cc(-c2ccn(CC3CC3)n2)n2ccccc12 | -13 | 20 | 16 | -40
Cc1ccc(S(=O)(=O)N2CCN(c3cc(-c4ccncc4)[nH]n3)CC2)cc1F | 4 | x | 5 | 2
Cc1ccc(C(=O)O)cc1NC(=O)C(Sc1cccc(NC(=O)c2cccc(Cl)c2)c1)c1ccccc1 (configuration not stated) | 29 | 85* | 47* | 91*
Cc1nnc(-c2ccc3ccn(CC(=O)NCc4ccc5c(c4)OCO5)c3c2)o1 | -21 | -44 | -18 | -59
CC(C)Cn1c(=O)c(N2CCN(C(=O)Nc3ccc(Cl)cc3)CC2)nc2ccncc21 | 2 | -5 | 0 | 1
Cc1nc(-c2ccccn2)sc1C(=O)Nc1cccc(C(=O)NC2CC2)c1 | -6 | -12 | 3 | -15
CCN(Cc1ccccc1)c1nc2ccccc2nc1NS(=O)(=O)c1cc([N+](=O)[O-])ccc1C | 16 | 34* | 20 | 29
FC(F)(F)c1cc(-c2ccc3c(c2)CCC3)nc2cc(C3CC3)nn12 | 10 | 17 | 12 | 25
Cc1nc(NCc2ccccc2)ncc1C(=O)NCc1ccc2c(c1)OCO2 | -63 | 3 | -10 | -238
COc1cc(Cl)ccc1C(=O)Nc1cccc(-n2cnnn2)c1C | 12 | 82* | 21 | 47*
CN(C)S(=O)(=O)c1ccc(C(=O)Oc2ccc(-c3ccc(C#N)cc3)cc2)cc1 | 8 | 18 | 3 | 31*
CCOC(=O)c1cnc(Nc2ccccc2OC)c2ccccc12 | -23 | 8 | -25 | -93
Cc1ccccc1NC(=O)CN1c2ccccc2S(=O)(=O)c2ccccc21 | -1 | 29 | x | x
Cc1cccc(-c2nn(-c3ccccc3)c3c2c(C)cc(=O)n3CC(=O)N2CCOCC2)c1 | -14 | -1 | -16 | -10
Cc1nn(C)cc1C(=O)N1CCc2ccccc21 | 1 | 2 | -8 | 8
O=c1cc(CN2CCc3ccccc3C2)nc2nc(NCc3ccc(Cl)cc3)[nH]n12 | 18 | 28 | 30* | 49*
Cc1cc(CN2CCC(C3CCCCCN3C(=O)c3ccccc3)CC2)on1 (configuration not stated) | 4 | 0 | -12 | -56
Cc1nc(COc2ccccc2)sc1C(=O)NC1CCCC1 | 10 | 39* | 10 | 15
